# Screening results: PubChem, several laboratories
# Gli-Sufu antag: antagonists of Gli-Sufu signaling. Sufu-KO-LIGHT fibroblasts, Gli luciferase reporter luminescence. inhibition, % at 5 µM. AID 588413. 340,000 tested, 0.74% active;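 active means inhibition above about 55%, limit read from the data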
# 697 NFkB inh: lowers PMA/ionomycin-induced NF-kB signal in 697 B cells; 697 B-cell NF-kB luciferase reporter, 16 h; 330,000 tested, 0.33% active; inhibition, % at 4 µM; in the data active means inhibition above about 35%
# Mdm2-MdmX inh: disrupts the human Mdm2-MdmX interaction | SaOS-2 split-luciferase Mdm2/MdmX complementation, luminescence | inhibition, % at 8 µM | 330,000 tested, 3% active | AID 485346;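 active means inhibition of at least 50% at 8 µM in the primary screen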
# Target sequence (O15151 whole entry, looked up): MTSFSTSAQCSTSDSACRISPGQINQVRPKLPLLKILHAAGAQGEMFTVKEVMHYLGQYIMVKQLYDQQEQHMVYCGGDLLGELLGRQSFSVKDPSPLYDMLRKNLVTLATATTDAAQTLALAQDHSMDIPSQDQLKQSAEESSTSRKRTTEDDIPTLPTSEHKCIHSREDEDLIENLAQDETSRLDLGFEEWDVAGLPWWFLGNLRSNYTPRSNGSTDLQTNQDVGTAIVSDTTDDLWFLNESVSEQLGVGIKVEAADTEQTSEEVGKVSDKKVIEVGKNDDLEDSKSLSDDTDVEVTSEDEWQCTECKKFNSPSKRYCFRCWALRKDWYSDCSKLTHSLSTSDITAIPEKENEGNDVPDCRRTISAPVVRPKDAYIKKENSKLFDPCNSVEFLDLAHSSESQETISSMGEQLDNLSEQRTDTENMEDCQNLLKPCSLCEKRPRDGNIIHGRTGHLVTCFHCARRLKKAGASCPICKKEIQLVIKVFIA
# Target sequence (Q00987 whole entry, looked up): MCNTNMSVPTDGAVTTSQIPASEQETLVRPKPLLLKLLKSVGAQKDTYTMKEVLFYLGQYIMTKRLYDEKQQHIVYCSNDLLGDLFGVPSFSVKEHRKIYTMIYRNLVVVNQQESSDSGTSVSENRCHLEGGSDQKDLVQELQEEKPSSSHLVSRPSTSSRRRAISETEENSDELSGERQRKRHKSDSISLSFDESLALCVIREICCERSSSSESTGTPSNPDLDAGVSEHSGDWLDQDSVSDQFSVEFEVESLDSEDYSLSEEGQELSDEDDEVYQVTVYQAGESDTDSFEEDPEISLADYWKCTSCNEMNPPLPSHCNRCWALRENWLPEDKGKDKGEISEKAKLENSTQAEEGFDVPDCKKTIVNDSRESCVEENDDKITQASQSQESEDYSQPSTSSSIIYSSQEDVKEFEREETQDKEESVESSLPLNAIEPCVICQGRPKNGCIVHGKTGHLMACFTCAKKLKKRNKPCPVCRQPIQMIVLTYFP
# Jurkat NFkB inh: inhibitors of the PMA/ionomycin-induced NF-kB reporter in Jurkat cells; PMA/ionomycin-induced NF-kB luciferase reporter, luminescence; inhibition, % at 4 µM; 330,000 tested, 0.53% active; in the data active means inhibition above about 50%
# Shn3 3UTR inh: inhibitors of Schnurri-3 3'UTR reporter in osteoblasts | Clone20 osteoblast Shn3 3'UTR firefly luciferase, 24 h | inhibition, % at 12.5 µM | 360,000 tested, 0.52% active | AID 588674;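 active means mean inhibition of at least 75% with every replicate also reaching 75%; inconclusive means mean inhibition at least 75% but some replicate below; inactive means mean inhibition below 75%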
# Mdm2-MdmX conf: confirmation of human Mdm2/MdmX interaction inhibitors. shares compounds with Mdm2-MdmX inh. Mdm2-MdmX binding, luminescent assay. inhibition, % at 8 µM. 10,000 tested, 55% active. AID 489028; in the data active means inhibition above about 40%
# Full FLuc ctr: full-length luciferase inhibition in Mdm2/MdmX counter-screen; shares compounds with Mdm2-MdmX inh; SaOS-2 full-length luciferase counterscreen, luminescence; inhibition, % at 8 µM; 6,200 tested, 77% active;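 active means mean inhibition at 8 µM reaching about 37%, which flags the compound as non-specific, limit read from the data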;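 further: p53-null SaOS-2 cells with luciferase driven by a doxycycline-inducible promoter; compound on cells about two nights before reading with doxycycline added after day one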
# Numbers stand for hits; n = inactive; u = inconclusive; x = no result given. An excerpt weighted towards active compounds, which were near 3.8% of everything screened.
SMILES,Gli-Sufu antag,697 NFkB inh,Mdm2-MdmX inh,Jurkat NFkB inh,Shn3 3UTR inh,Mdm2-MdmX conf,Full FLuc ctr
Oc1ccccc1/C=N/Nc1nccnc1Cl,57,n,71,n,u,65,n
CC1CCN(C(=O)CCN2C(=O)/C(=C/c3cccs3)SC2=S)CC1,n,n,83,n,n,46,n
Cc1cc(NC(=O)CCCN2C(=O)/C(=C/c3cccs3)SC2=S)no1,n,n,n,n,n,x,x
CCC(=O)N(C)C[C@H]1Oc2cc(Br)ccc2S(=O)(=O)N([C@@H](C)CO)C[C@H]1C,x,x,x,x,n,x,x
NC(=O)CC(NC(=O)Cc1ccc(Br)cc1)c1ccc(N2CCC(Br)CC2)c([N+](=O)[O-])c1 (stereo not given),n,n,n,n,n,x,x
O=C(OCc1nnc(-c2ccc(Cl)cc2)o1)c1ccc(O)cc1,n,n,n,n,n,x,x
C/C(=N/Nc1ccccc1[N+](=O)[O-])c1ccc(C)c([N+](=O)[O-])c1,n,n,70,n,n,n,x
Cc1ccc(NC(=O)Nc2cccc([N+](=O)[O-])c2)cc1F,n,n,57.3,n,n,44.0,45.1
O=C1/C(=C/c2ccccc2Cl)SC(=S)N1CCCC(=O)N(CCO)c1ccccc1,n,n,98,n,n,n,x
Clc1ccc2nc(-c3ccc4c(c3)OCO4)cn2c1,n,n,n,n,n,x,x
Cc1cccc(N2CCN(C(=O)c3cn(C)c(=O)c4c3c3ccccc3n4C)CC2)c1C,n,n,59.4,n,n,44.5,64.0
Cc1cccc(-c2cc3nc4c(c(N5CCOCC5)n3n2)CCCC4)c1,n,n,64.5,n,n,n,x
Cc1ccc(C(=O)C(c2ccccc2)N2Cc3ccccc3C2=N)cc1 (stereo not given),55.7,n,78.6,n,n,n,x
Cc1cc(Nc2ccccc2)nc(-c2ccccc2O)n1,n,n,n,n,n,x,x
CCn1c(-c2ccc(C)cc2)nn(CC(=O)NCCc2ccccc2)c1=S,n,n,51.3,n,n,54.9,n
COc1ccc(-c2cc(C(=O)Nc3cccc(S(=O)(=O)NCc4ccco4)c3)c3ccccc3n2)cc1OC,n,n,54,n,n,66,64
O=[N+]([O-])c1ccc(Sc2nnnn2-c2ccccc2)c(Cl)c1,n,n,n,n,n,x,x
CCC1CCCCN1CCCNC(=O)c1ccc2c(c1)c(C)c(C)n2C (stereo not given),n,n,n,n,n,x,x
Cc1cc(C)c(C(=O)/C=C/c2cccc3ccccc23)c(=O)[nH]1,n,n,88.2,n,n,94.3,58.0
CC(C)NC(=O)C1(C)CCCN1C(=O)c1ccc2c(c1)C(C)(C)CCC2(C)C (stereo not given),x,x,x,x,n,x,x
CCSc1nsc(NC(=O)Nc2cccc(F)c2)n1,n,n,94,n,n,88,n
CC1C(=O)N(Cc2cn(CCC3OCCCO3)nn2)CCS(=O)(=O)N1Cc1ccc(-c2cccc(CO)c2)cc1 (stereo not given),x,x,x,x,n,x,x
COc1cccc(CC(=O)OCC(=O)N(C)CC(=O)Nc2ccc(F)cc2)c1,n,n,n,n,n,x,x
CS(=O)(=O)c1ccc(C(=O)Nc2ccc(N3CCOCC3)cc2)c(Cl)c1,n,n,n,n,n,x,x
CC(C)(C)c1ccc2c(c1)N(CC(=O)N1CCCC1)C(=O)CO2,x,n,n,n,n,x,x
SMILES,Gli-Sufu antag,697 NFkB inh,Mdm2-MdmX inh,Jurkat NFkB inh,Shn3 3UTR inh,Mdm2-MdmX conf,Full FLuc ctr
O=C(CSc1nc2c(sc3ccccc32)c(=O)n1CCCN1CCCC1)NCc1ccco1,n,n,n,n,n,x,x
COc1ccc2cc3c(N)nn(C(=O)c4cccc(F)c4)c3nc2c1,n,n,71.3,n,n,81.4,43.4
CCOC(=O)c1c(-c2ccccc2)oc2ccc(OCC(O)CN(C)C)cc12 (stereo not given),n,n,73.7,n,n,n,n
O=C(c1ccc(CS(=O)Cc2ccccc2Cl)o1)N1CCN(c2ccccn2)CC1 (stereo not given),n,n,n,n,n,x,x
C=C1SC(=Nc2c(C)cc(C)cc2C)N(C(=O)c2sc3ccccc3c2Cl)C12CCCCC2,n,n,n,n,n,x,x
CC1=Nc2cc(C(=O)NCCCOC(C)C)ccc2Sc2ccccc21,n,n,n,n,n,x,x
N#Cc1cc(C(=O)c2cc(Cl)ccc2O)cn(-c2ccccc2)c1=O,n,n,n,n,n,x,x
O=Cc1sc(N2CCOCC2)nc1-c1ccccc1,x,n,n,n,x,x,x
O=C(Nc1cccc(-c2csc(Nc3cccc(C(F)(F)F)c3)n2)c1)c1cc([N+](=O)[O-])cc(C(F)(F)F)c1,n,n,63.8,n,n,n,x
COc1ccccc1NC(=O)CCN1C(=O)/C(=C\c2cc(OC)c(OC)c(OC)c2)SC1=S,n,n,52,n,n,n,x
